Assay results from PubChem BioAssay (NCATS).
Results filed as inconclusive are left out. Where a call stands in place of a potency, no number is given. A number with no mark means an inactive call. The source made the active and inactive calls. Calls come from the whole dose curve; as a rule, active = well fitted curve in the direction sought with a large enough effect; inconclusive = small, poorly fitted or top-dose-only effect, or another doubt; inactive = no such curve, though single readings can be large; an effect the other way counts as inactive or inconclusive.

Assays:
[1] = qHTS of pediatric cancer cell lines to identify multiple opportunities for drug repurposing: Primary screen for Rh41 cells (AID 1347108); note: nearly all actives have a fitted effect of over 70% in size; note: potency is the fitted concentration of half-maximal effect;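 for activity change, negative = cytotoxic: series mostly up to about 46 µM; luminescence drop marks cytotoxic hits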
How it was run: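 Phenotypic viability qHTS, 48 h compound exposure, CellTiter-Glo luminescence read-out; multi-concentration dosing so that potency and efficacy derive directly from the primary screen's curves.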

[2] = qHTS of pediatric cancer cell lines to identify multiple opportunities for drug repurposing: Primary screen for Rh30 cells (AID 1347107); note: series mostly up to about 46 µM; nearly all actives have a fitted effect of over 75% in size
How it was run: (§1)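 Viability after 48 h compound treatment at 37C, 500-1,000 cells/well, read as ATP luminescence with CellTiter-Glo. Primary screens used 11-point (MIPE, 0.78 nM-46 µM) or 8-point (NPC, 0.59 nM-46 µM) final concentrations; follow-up screens used 11-point dilutions.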

[3] = qHTS of pediatric cancer cell lines to identify multiple opportunities for drug repurposing: Confirmatory screen for NB1643 cells (AID 1347109); note: nearly all actives have a fitted effect of over 45% in size; note: potency is the fitted concentration of half-maximal effect
How it was run: as §1

[4] = qHTS of pediatric cancer cell lines to identify multiple opportunities for drug repurposing: Confirmatory screen for A673 cells (AID 1347110); note: nearly all actives have a fitted effect of over 65% in size; note: potency is the fitted concentration of half-maximal effect
How it was run: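 Concentration-response curves came straight from titrations: 11 points (0.78 nM to 46 µM) for MIPE and several concentrations (0.59 nM to 46 µM) for NPC in primary, 11 points in follow-up. Readout: ATP luminescence at 48 h.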

[5] = qHTS of pediatric cancer cell lines to identify multiple opportunities for drug repurposing: Confirmatory screen for SK-N-MC cells (AID 1347111);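 note: cells exposed to compound for 48 h before the readout; nearly all actives have a fitted effect of over 70% in size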; note: potency is the fitted concentration of half-maximal effect
How it was run: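 SK-N-MC cells at 500-1,000 cells/well in growth media were pre-incubated 5 h, then exposed to compounds at 11-point dilutions for 48 h at 37 degrees C, 5% CO2. Viability was read as CellTiter-Glo luminescence.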

[6] = qHTS of pediatric cancer cell lines to identify multiple opportunities for drug repurposing: Confirmatory screen for BT-12 cells (AID 1347112); note: nearly all actives have a fitted effect of over 55% in size; note: potency is the fitted concentration of half-maximal effect
How it was run: as §1

[7] = qHTS of pediatric cancer cell lines to identify multiple opportunities for drug repurposing: Confirmatory screen for DAOY cells (AID 1347114); note: nearly all actives have a fitted effect of over 65% in size
How it was run: (§2)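 Viability measured as metabolically active cells via CellTiter-Glo luminescence following 48 hours of compound exposure, 11-point dilutions in confirmatory testing. 500-1,000 cells/well plated 5 hours before dosing; controls were DMSO and 2.3 µM bortezomib.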

[8] = qHTS of pediatric cancer cell lines to identify multiple opportunities for drug repurposing: Confirmatory screen for NB-EBc1 cells (AID 1347115); note: nearly all actives have a fitted effect of over 45% in size; note: potency is the fitted concentration of half-maximal effect
How it was run: as §1

[9] = qHTS of pediatric cancer cell lines to identify multiple opportunities for drug repurposing: Confirmatory screen for SJ-GBM2 cells (AID 1347116); note: nearly all actives have a fitted effect of over 60% in size; note: potency is the fitted concentration of half-maximal effect
How it was run: as §2

[10] = qHTS of pediatric cancer cell lines to identify multiple opportunities for drug repurposing: Confirmatory screen for LAN-5 cells (AID 1347113); note: nearly all actives have a fitted effect of over 65% in size; note: potency is the fitted concentration of half-maximal effect
How it was run: as §1

CNCC(O)c1ccc(O)c(O)c1 (stereo not drawn)
Potency [1]: inactive

O=Cc1ccccc1C=O
outcome [2]: inactive
Potency [1]: inactive

O=c1cc[nH]c(=S)[nH]1
outcome [2]: inactive
Potency [3]: inactive
Potency [4]: 9.27 µM (active)
Potency [5]: 2.93 µM (active)
Potency [6]: inactive
outcome [7]: inactive
Potency [8]: inactive
Potency [9]: inactive

C[C@@H]1CC[C@@]2(OC1)O[C@H]1C[C@H]3[C@@H]4CC[C@H]5C[C@@H](O)CC[C@]5(C)[C@H]4CC(=O)[C@]3(C)[C@H]1[C@@H]2C
activity change, negative = cytotoxic [2]: 18.9% [at 4.84 µM]
activity change, negative = cytotoxic [1]: 21.2% [at 4.84 µM]

C[C@@H]1C[C@H]2[C@@H]3C[C@H](F)C4=CC(=O)C=C[C@]4(C)[C@@]3(F)[C@@H](O)C[C@]2(C)[C@@]1(O)C(=O)CO
outcome [2]: inactive
Potency [3]: inactive
Potency [4]: inactive
Potency [5]: 13.1 µM (active)
Potency [6]: inactive
outcome [7]: inactive
Potency [8]: inactive
Potency [9]: inactive

CC(=O)Oc1ccc(C2(c3ccc(OC(C)=O)cc3)C(=O)Nc3ccccc32)cc1
outcome [2]: inactive
Potency [1]: inactive

CC(C)(O)c1ccccc1CC[C@@H](SCC1(CC(=O)O)CC1)c1cccc(/C=C/c2ccc3ccc(Cl)cc3n2)c1
outcome [2]: inactive
Potency [1]: inactive

CCN(CC)CCNC(=O)c1cc(Cl)c(N)cc1OC
outcome [2]: inactive
Potency [3]: inactive
Potency [4]: inactive
Potency [5]: inactive
Potency [6]: inactive
outcome [7]: inactive
Potency [8]: inactive

CCN(CC)CCNC(=O)c1c(C)[nH]c(/C=C2\C(=O)Nc3ccc(F)cc32)c1C
Potency [1]: 21.1 µM (active)

CCCCOc1cc(C(=O)OCCN(CC)CC)ccc1N
outcome [2]: inactive
Potency [1]: inactive

Cc1ccc2nc(N)[nH]c(=O)c2c1Sc1ccncc1
Potency [3]: inactive
Potency [4]: 0.465 µM (active)
Potency [5]: 2.08 µM (active)
Potency [6]: inactive
Potency [10]: inactive
outcome [7]: inactive
Potency [8]: 11.7 µM (active)
Potency [9]: inactive

COc1ccc(S(=O)(=O)Nc2nnc(CC(C)C)s2)cc1
outcome [2]: inactive
Potency [1]: inactive

CC(=O)CCC(=O)O
outcome [2]: inactive
Potency [1]: inactive

CC1=C(C/C=C(\C)CCC[C@H](C)CCC[C@H](C)CCCC(C)C)C(=O)c2ccccc2C1=O
outcome [2]: inactive
Potency [1]: inactive

CCCCC/C(C=O)=C\c1ccccc1
outcome [2]: inactive
Potency [3]: 7.37 µM (active)
Potency [4]: 2.93 µM (active)
Potency [5]: 9.27 µM (active)
Potency [6]: 26.1 µM (active)
Potency [10]: 5.22 µM (active)
outcome [7]: inactive
Potency [8]: inactive
Potency [9]: inactive

CCCCC(CC)COC(=O)c1ccccc1O (stereo not drawn)
outcome [2]: inactive
Potency [1]: inactive

CCN(CC)C(=O)Nc1ccc(OCC(O)CNC(C)(C)C)c(C(C)=O)c1 (stereo not drawn)
outcome [2]: inactive
Potency [1]: inactive

CC12CCC(CC1)C(C)(C)O2
outcome [2]: inactive
Potency [1]: inactive

NC1CCN(c2cccc(Cl)n2)CC1
outcome [2]: inactive
Potency [1]: inactive

O=C(O)CN1C(=O)c2cccc3cccc(c23)C1=O
outcome [2]: inactive
Potency [1]: inactive
Potency [4]: inactive
Potency [5]: 2.93 µM (active)
outcome [7]: inactive
Potency [8]: 26.1 µM (active)
Potency [9]: 16.5 µM (active)
